Lassa entry inh – qHTS for Inhibitors of binding or entry into cells for Lassa Virus | Lassa virus pseudotype entry inhibition, cell reporter | Potency, µM (doses to about 37.9 µM), for inactives: at the top dose activity change, negative = inhibition, usual class: inhibitors | 300,000 tested, 1.2% active; calls by dose curve; tested in HEK293 cells; also: potency is read from the fitted curve at half-maximal effect; nearly all actives have a fitted effect of over 50% in size
Pf growth 96h – Primary qHTS for delayed death inhibitors of the malarial parasite plastid, 96 hour incubation; P. falciparum luciferase reporter growth, 96 h; Potency, µM (series often up to 28.7 µM), for the others: at the top dose activity change, negative = inhibition, actives largely listed as inhibitors; 320,000 tested, 6.9% active; AID 504834, 2011; also: potency is read from the fitted curve at half-maximal effect
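Erythrocytes infected with luciferase-expressing P. falciparum were dispensed at 2% hematocrit and 0.05% parasitemia (final), then incubated with compounds 96 hours at 37 C in 5% CO2. Luminescence after detection reagent addition reported growth.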
Pf growth 48h – Primary qHTS for delayed death inhibitors of the malarial parasite plastid, 48 hour incubation; Potency, µM (highest dose often 28.7 µM), without a hit: at the top dose activity change, negative = inhibition, most hits filed as inhibitors; P. falciparum luciferase growth in erythrocytes, 48 h; AID 504832, 2011; 310,000 tested, 5.9% active; also: potency is read from the fitted curve at half-maximal effect
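Cell-based growth assay: transgenic P. falciparum expressing firefly luciferase, cultured in red cells within RPMI 1640 containing 0.5% w/v Albumax, 24 mM bicarbonate and gentamycin. A drop in luciferase activity indicates inhibition.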
MARV entry inh – qHTS for inhibitors of binding or entry into cells for Marburg Virus; 300,000 tested, 1.8% active; AID 540276, 2011; Marburg virus pseudotyped entry inhibition, cell reporter; Potency, µM (series often up to 37.8 µM), for the others: at the top dose activity change, negative = inhibition, actives largely listed as inhibitors; calls by dose curve; tested in HEK293 cells; also: potency is read from the fitted curve at half-maximal effect
HCV inh – qHTS Assay for Inhibitors of Hepatitis C Virus (HCV) | Huh7.5.1 HCVcc-Cre infection, luciferase reporter, 44 h | Potency, µM (top dose mostly 41.8 µM), without a hit: at the top dose activity change, negative = inhibition, actives largely listed as inhibitors | 340,000 tested, 3.4% active; also: potency is read from the fitted curve at half-maximal effect
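Luciferase read-out (15 sec integration) after a 15 min room-temperature substrate step quantifies HCVcc-Cre infection. Cells, 1,000 per well, had compound added 4 h post-plating, then virus at ~0.5 moi, and were cultured 44 h.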
HCMV antiviral – qHTS Assay for inhibitors of the human cytomegalovirus (HCMV); HFF cells, HCMV-luciferase reporter, 72 h; hits give low values; activity change, negative = inhibition, % at 57.5 µM; 410,000 tested, 4.5% active; AID 1259415, 2018; in the data active = activity change below about -60%; inconclusive = no clear call, values can overlap the other calls; inactive = above about -39%
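Screen run at 2 compound doses on HFFs infected with reporter HCMV, MOI 1 PFU/cell. Luciferase activity from cell lysates at 72 h post infection gave inhibition relative to buffer-only and Salinomycin wells.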
Numbers without * were called inactive; ? = inconclusive; / = no result given; [ ] = remark or other dose. Hits are enriched below; roughly 14% of the tested compounds scored in any of these assays. Unless noted, calls follow the shape of the dose curve; as a rule, active = well fitted inhibition curve with a large enough effect; inconclusive = small, poorly fitted or top-dose-only effect, or another doubt; inactive = no such curve, though single readings can be large or run the other way. % is scaled to controls: 0 for no effect and ±100 for the full control effect.

SMILES	Lassa entry inh	Pf growth 96h	Pf growth 48h	MARV entry inh	HCV inh	HCMV antiviral
CC(C)CCn1c(CN2CCN(C(=O)c3ccco3)CC2)nc2c1c(=O)n(C)c(=O)n2C	/	6.6µM*	/	/	4%	18
CCC(C)NC(=O)c1cnn(-c2cccc(F)c2)c1-n1cccc1 (stereo unspecified)	-4%[46.1 µM]	/	/	/	/	0
O=C(c1ccc(COc2ccc(F)cc2)o1)n1cccn1	14%	0%	51%	17%	19%	-104*
O=C(NNC(=O)C1CCN(Cc2ccccc2)CC1)c1cccc(Cl)c1	0%	0%	0%	?	10µM*	-12
O=C(c1ccc([N+](=O)[O-])o1)N1CCN(c2nc3c(F)cc(F)cc3s2)CC1	3%	0.33µM*	1µM*	?	0.56µM*	2
Cc1onc(-c2c(Cl)cccc2Cl)c1C(=O)c1c[nH]c(C(=O)NCC2CCCO2)c1 (stereo unspecified)	8.9µM*	?	10µM*	?	11µM*	-6
COc1ccc2cc1Oc1ccc(cc1)C[C@H]1c3cc(c(OC)cc3CCN1C)Oc1c(OC)c(OC)cc3c1[C@H](C2)N(C)CC3	/	2.1µM*	2.1µM*	/	?	?
COc1ccc(-n2cc(-c3ccc4c(c3)OCO4)n(CC(=O)Nc3cc(Cl)ccc3C)c2=O)cc1	-3%[46.1 µM]	/	/	?	/	46
COc1cccc(CNC(=O)Cn2c(=O)nc(-c3ccccc3F)c3cc(Cl)ccc32)c1	?	/	/	/	/	16
COc1ccc(CCNc2nc(C)nc3c2oc2ccccc23)cc1OC	13µM*	-71%	/	13µM*	?	-67*
CCOc1ccc(-n2cc(-c3ccccc3)c3c(N4CCOCC4)ncnc32)cc1	?	139%	?	?	11µM*	47
CCOc1ccc(NC(=O)c2ccc(NC(=O)c3cn4c5c(c(N6CCN(C)CC6)c(F)cc5c3=O)OCC4C)cc2)cc1 (stereo unspecified)	?	2.6µM*	2.3µM*	-5%	-28%	-4
CC(C)NCC(=O)Nc1c2c(nc3ccccc13)CCC2	-13%[46.1 µM]	-6%	-12%	?	-4%	24
Cn1c(=O)c2nc(SCc3ccccc3)n(C)c2n(C)c1=O	19%[46.1 µM]	/	/	-2%[46.1 µM]	1%	-29
C[C@@H]1CCCCO[C@H](CN(C)C(=O)CCC(F)(F)F)[C@H](C)CN([C@@H](C)CO)C(=O)c2cc(NS(=O)(=O)c3ccc(Cl)cc3)ccc2O1	/	/	/	/	/	13
CCc1cc(-c2nnn(CCC3COCCO3)c2C(C)(C)O)ccc1-c1cn(CCc2c[nH]c3ccccc23)nn1 (stereo unspecified)	/	/	/	/	/	-40
O=C(COc1ccccc1)Nc1c(C(=O)N2CCN(c3ccc(F)cc3)CC2)oc2ccccc12	0%[46.1 µM]	/	/	/	/	-107*
CCN(CCCNC(=O)CCn1c(=S)[nH]c2cc3c(cc2c1=O)OCO3)c1cccc(C)c1	/	?	-3%	/	?	-4
Cc1nn(C2CCOC(C)(C)C2)c2c1C(c1ccc3c(c1)OCO3)SCC(=O)N2 (stereo unspecified)	-6%	9.3µM*	?	-15%	-19%	1
Cc1cc(=O)[nH]c(N/N=C/c2c(C)oc3ccccc23)n1	23%[46.1 µM]	?	?	-11%[46.1 µM]	3%	?
Cn1c(=O)c2cc(S(=O)(=O)NC(Cc3ccccc3)C(=O)Nc3ccc(F)cc3)ccc2n(C)c1=O (stereo unspecified)	-4%[46.1 µM]	/	/	3%[46.1 µM]	/	-9
COc1cccc(/C=C2\CC(C)Cc3c2nc2ccccc2c3C(=O)O)c1OC (stereo unspecified)	15%	?	-6%	-5%[46.1 µM]	22%	-1
Oc1ccc2ccccc2c1/C=N/Nc1nnc(-c2ncc[nH]2)c2ccccc12	?	/	2.6µM*	6.5µM*	3.2µM*	-102*
Oc1cccc2cc(Nc3ccccc3)cnc12	/	/	/	/	/	-101*
COCCCn1c(N)c(C(=O)NCc2ccco2)c2nc3ccccc3nc21	-1%[46.1 µM]	?	9.3µM*	-25%[46.1 µM]	-30%	-2
O=C(CSc1nc2c(cnn2-c2ccc(F)cc2)c(=O)[nH]1)Nc1ccc(Br)cc1	?	/	/	?	/	2
CN(C)[C@H]1C(=O)C(C(N)=O)=C(O)[C@]2(O)C(=O)C3=C(O)c4c(O)cccc4[C@@](C)(O)[C@H]3C[C@@H]12	/	0.72µM*	5.7µM*	/	/	/
S=C(NCCc1ccccc1)N1CCn2cccc2C1c1cccnc1 (stereo unspecified)	6%	10µM*	12µM*	?	?	-8

Compound activity from PubChem.
